phage Ecoli inh = E. coli growth loss with phage present. growth absorbance. inhibition, % at 11.9 µM. 0.26% of 360,000 active; in the data active = inhibition above about 11%
E coli growth-1 = inhibitors of Escherichia coli growth | OD600, 23 h; active compounds read low | OD600 absorbance (concentration not given with the values) | 0.21% of 330,000 active;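 active = OD600 absorbance below the run mean of sample wells minus 3.6 SD, in any replicate, cut at about 0.56 in these data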
AddAB inh = less growth of phage-infected E. coli with AddAB; 0.29% of 330,000 active; AID 435030; inhibition, % at 11.9 µM; E. coli expressing H. pylori AddAB, absorbance growth; in the data active = inhibition above about 12%
E coli growth-2 = reduces bacterial viability in AddAB counter-screen; 0.27% of 330,000 active; E. coli V3065 growth, OD600 absorbance, 18 h; inhibition, % at 11.9 µM;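 active = inhibition above the campaign's mean inhibition across all tested compounds plus 3 SD, cut at about 9.9% in these data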;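 also: uninfected addAB+ strain grown without phage in ampicillin broth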
Tat export inh = blocks Tat-dependent protein export in E. coli. AID 488895. E. coli MC4100 TorA-mCherry Tat export, fluorescence. 0.036% of 340,000 active. inhibition, % at 10 µM;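 active = mean replicate inhibition at least 50% and at least half of replicates individually reaching 50%; inconclusive = only one of the two criteria met; inactive = neither criterion met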;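 also: exported cargo escapes ClpAP degradation while cytoplasmic cargo is degraded and loses fluorescence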
Numbers stand for hits; n = inactive; u = inconclusive; x = not tested or not shown; ! = repeats disagree. Most compounds without a hit are left out; they make up all but 0.51% or so of the library.

SMILES	phage Ecoli inh	E coli growth-1	AddAB inh	E coli growth-2	Tat export inh
CC(=O)[C@@]1(O)CCC2C3CC(C)C4=CC(=O)C=C[C@]4(C)[C@@]3(F)C(O)C[C@@]21C (stereo partly specified)	x	n	x	x	x
CO[C@@]1(NC(=O)CSCC#N)C(=O)N2C(C(=O)O)=C(CSc3nnnn3C)CSC21 (stereo partly specified)	x	n	x	x	x
CCCn1c(=O)c(C(=O)NCCc2ccc(OC)c(OC)c2)c(O)c2ccccc21	n	n	x	x	n
O=C(O)C1=CCC(c2ccc(Cl)cc2)N(S(=O)(=O)c2ccc(Cl)cc2)C1c1cccc(Cl)c1 (stereo unspecified)	x	n	x	x	x
CC(=O)NC(c1ccc(C)cc1)c1cc([N+](=O)[O-])c2cccnc2c1O (stereo unspecified)	n	n	n	n	n
COCCN1C(=O)C(=O)C(=C(O)c2ccc3c(c2)OCCO3)C1c1ccc(C(=O)OC)cc1 (stereo unspecified)	x	n	x	x	x
CC1CCC(=O)N(CC(C)CSc2ccccc2)CC1 (stereo unspecified)	x	n	x	x	x
CCCCCCCCCCCCCCCCn1cc[n+](CC(C)=O)c1	x	0.0635	x	x	n
COCCn1c(SCC(=O)NCc2ccc3c(c2)OCO3)nnc1-c1c[nH]c2ccccc12	93	n	n	n	n
COCc1cc(C=NNC(=O)Cc2ccc(Cl)cc2)ccc1OC	x	0.247	x	x	x
COc1ccc(-c2nnc(NC(=O)c3ccc4c(c3)OCCO4)o2)cc1	n	n	n	n	n
CN(CC(=O)Nc1ccc(F)cc1)C(=O)CSc1nc2ncc(Cl)cc2[nH]1	n	n	n	n	n
O=C(CNS(=O)(=O)c1ccc(Br)s1)NCc1ccccc1	n	0.536	n	n	n
O=C(Nc1ccncc1)Nc1ccc(F)c(Cl)c1	n	0.514	n	n	n
O=C(Nc1ccccc1)C1=CC(c2ccc(C(F)(F)F)cc2)CC(OCc2ccc(CO)cc2)O1 (stereo unspecified)	x	n	x	x	x
COC(=O)[C@]1(C)NC(c2ccc(-c3ccccc3)cc2)C2C(=O)N(C)C(=O)C21 (stereo partly specified)	x	n	x	x	x
S=C(Nc1ccc(Cl)c(Cl)c1)NC1CCN(Cc2ccccc2)CC1	n	n	n	10.8	n
O=[N+]([O-])c1ccc(O)c2cccnc12	n	n	n	n	n
O=C(CC1CC=CCCC(Cc2ccc(F)cc2)C(=O)OCCNC1=O)NC(CO)Cc1ccccc1 (stereo unspecified)	x	n	x	x	x
COC(=O)C1N2C(=O)C(NC(=O)COc3ccccc3)C2SC1(C)C (stereo unspecified)	x	n	x	x	x
Cc1ccc(CN2C(CC(C)C)COCCS2(=O)=O)cc1 (stereo unspecified)	x	n	x	x	x
CC(N)=C(C#N)C(=O)COC(=O)c1cc(-c2cccc3ccccc23)nc2ccccc12	x	n	x	x	x
CC(C)n1cc(C2CC3CN(Cc4cccc(Cl)c4)C(=O)[C@]34CCCN24)cn1 (stereo partly specified)	x	n	x	x	x
COC(=O)c1cc(NC(=O)Nc2cccc(Cl)c2)ccc1Cl	12	n	n	n	n
O=C(NCCCn1ccnc1)C(=O)NCC(c1ccco1)N1CCN(c2ccccc2)CC1 (stereo unspecified)	n	n	n	n	n
SMILES	phage Ecoli inh	E coli growth-1	AddAB inh	E coli growth-2	Tat export inh
S=C(NCc1cccnc1)Nc1ccc(Cl)c(Cl)c1	n	n	n	11.3	n
CN(C)c1ccc(/C=C/c2ccc3ccccc3[n+]2C)cc1	n	0.29	28	18	n
COc1ccc(NS(=O)(=O)c2ccc(N)cc2)nn1	x	x	n	n	x
CCCCCCCNC(=O)C1(CC2CC(c3cccc(Br)c3)=NO2)CCNCC1 (stereo unspecified)	n	0.048	n	n	n
CCn1ccc(C(=O)NC2C(=O)N3C(C(=O)O)=C(C)CSC23)n1 (stereo unspecified)	n	n	n	n	n
C/C(C=NNc1nc2ccccc2[nH]1)=C\c1ccccc1	x	0.51	x	x	x
C=CCNc1ncnc2c1[nH]c1ccc(Cl)cc12	n	0.474	n	n	n
CC(=O)NCc1ccc(C(=O)CCl)s1	n	0.49	n	n	n
C[n+]1ccn(CC(=O)c2cccs2)c1	n	n	n	n	n
CC(=CC1CCCCC1)C(NC(=O)c1ccc(C(F)(F)F)cc1)c1ccc(-c2ccccc2)cc1 (stereo unspecified)	x	n	x	x	x
N#CCc1ccc(NC(=O)/C=C/c2ccc([N+](=O)[O-])o2)cc1	x	0.41	x	x	n
CCOC(=O)c1sc(NC(=O)Nc2ccccc2)cc1C	n	0.53	n	n	n
CCn1ccc(=O)c2cc3c(cc21)OCO3	n	n	n	n	n
CCCCCCn1ccc(=N)cc1	n	n	n	n	n

From PubChem
